From PubChem
The full list was thinned out, with hits kept by preference.
Sa growth inh – S. aureus growth inhibition at 42 and 30 °C, primary screen, LtaS inhibitor project, RN4220, two temperatures; OD600, 20 h, 42 °C; hits give low values; relative growth, % (no concentration beside the values); 0.53% of 170,000 active; AID 720641, 2013;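 active = relative growth at most 50% at the other temperature and 20+ points below 30 °C, or under 10% at both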
Sa helicase inh – inhibitors of S. aureus replicative helicase, primary screen, biochemical, fluorescence unwinding readout | purified S. aureus helicase, fluorescence unwinding assay | inhibition, % (test concentration not listed) | AID 485395, 2010 | 0.05% of 120,000 active | replicative DNA helicase (DnaC/DnaB), Staphylococcus aureus; in the data active = inhibition above about 25%, passing the limit was not always enough
Numbers stand for hits; - = inactive; . = no result shown; ! = repeats disagree.

SMILES	Sa growth inh	Sa helicase inh
CCCc1nc2c3ccccc3nc(=S)n2[nH]1	1.7	-
CCc1oc2ccccc2c1C(=O)c1cc(Br)c(O)c(Br)c1	4.4!	.
CC/C(=N\NC(=O)c1ccc(N)cc1)c1ccc(Cl)cc1	-	-
Cc1cccc(N2CCN(C(=O)CCc3nnc4n(C)c(=O)c5ccccc5n34)CC2)c1C	-	-
Cc1nc2c(C(=O)NCCc3ccccc3)c[nH]n2c(=O)c1Cc1ccc(F)cc1Cl	-0.2	.
CSCCC(=O)Nc1ccc(-c2ccccc2)cc1	-	-
O=C(/C=C/c1ccco1)OCc1c(F)cccc1Cl	-	-
Cc1sc(C(=O)O)c(-n2cccc2)c1C	-	-
COc1ccc(CN(C)C(=O)c2ccc(OC)c(OC)c2)cc1	-	-
NS(=O)(=O)c1cc(C(=O)NCCc2ccc3c(c2)OCCO3)ccc1Cl	-	-
CC1CCC(C(C)C)C(NC(=S)Nc2cccc(F)c2)C1 (configuration not stated)	-0.8	.
CCCCS(=O)(=O)c1oc(-c2ccc(F)cc2)nc1S(=O)(=O)c1ccccc1	1.6	.
CCOc1cc(/C=C2/SC(=S)N(C(CC)C(=O)O)C2=O)ccc1O (configuration not stated)	-	-
O=C(Cn1ncc2c1-c1ccccc1OC2)NCCc1ccsc1	-	-
COc1ccc(CCN=C=S)cc1	9.0	-
CC(=O)Oc1ccc(C)cc1-n1nc2ccccc2n1	46	-
NC(=S)NNc1ccc(F)cc1	-	-
O=C(NCCN1CCN(Cc2ccccc2)CC1)c1cc(=O)[nH]c2ccc(S(=O)(=O)N3CCCC3)cc12	-	-
c1cc2c(cc1C1CCCCC1)c1c3n2CCN=C3CCC1	-2.0	-
C[N+](C)(CCOc1ccccc1)Cc1ccccc1	-	.
CN(C)C(=O)c1cn(-c2ccccc2)nc1-c1cccs1	-	-
Cc1c(C#N)c(N)n(Cc2cc(C(F)(F)F)cc(C(F)(F)F)c2)c1C	-0.1	-
Cc1ccc(-c2cc(-c3ccccc3)no2)c(O)c1	-	-
COc1ccc(NC(=O)N2CC=C(c3c[nH]c4ccccc34)CC2)cc1	-	-
Cc1ccc(NCC(=O)n2c3c(c4ccccc42)CCCC3)cc1Cl	-	-
SMILES	Sa growth inh	Sa helicase inh
Brc1cccc(OCCOc2cccc(-n3cnnn3)c2)c1	-	-
CCN(CC)S(=O)(=O)c1ccc(Cl)c(C(=O)Oc2ccc(C)cc2-n2nc3ccccc3n2)c1	-	-
COc1cc(SC)ccc1C(=O)OCC(=O)N(C)C1(C#N)CCCCC1	-	-
Cn1c(SCCN2CCCC2)nnc1-c1ccncc1	-	-
c1ccc(Nc2ncnc3ccccc23)cc1	-	-
Cc1nc2c(C(=O)NCc3ccccc3Cl)cnn2c(C)c1Cc1ccccc1	-	.
Oc1ccc(Cl)cc1Sc1cc(Cl)ccc1O	3.6	-
COc1ccc2[nH]cc(NC(=O)NCCO)c(=O)c2c1	-	-
COc1cc(C=C2C(=O)NC(=O)NC2=O)cc(Br)c1OCc1c(C)no[n+]1[O-]	-	-
O=C(O)c1ccc(CN2CCCCC2)cc1	-	-
CCOc1ccc(S(=O)(=O)/N=C2/C=C(Sc3ncn[nH]3)C(=O)c3ccccc32)cc1	-	-
CCc1c(C)sc2c1CCN(Cc1ccccc1F)C2c1ccccc1 (configuration not stated)	-1.3	.
CCC(COc1nnnc2ccccc12)NS(=O)(=O)c1ccc(-n2cnnn2)cc1 (configuration not stated)	-	-
Cn1c(C(C#N)C(=O)CC23CC4CC(CC(C4)C2)C3)nc2ccccc21 (configuration not stated)	-	-
COc1ccc(NCc2ccc[nH]2)cc1	-	.
C/C(=N\OC(=O)c1ccc(C(F)(F)F)cc1)c1ccc[nH]1	-0.3	-
N/C(=N/c1nc(CSc2ccc(Cl)cc2)cc(=O)[nH]1)Nc1ccc(F)cc1	-	-
CCN(CC)CC(O)COc1ccc(OC)cc1 (configuration not stated)	.	-
CCN(CC)C(=O)Cn1cc(C#N)c2ccccc21	-	-
CCOc1ccccc1NC(=O)C1CCN(c2ncccn2)CC1	-	-
COC(=O)C(C)N1C(=O)S/C(=C/c2ccc(N3CCCCCC3)o2)C1=O (configuration not stated)	-	-
CN(C)S(=O)(=O)c1ccc(=S)[nH]c1	38	-
Cc1conc1NC(c1cccs1)c1ccc2cccnc2c1O (configuration not stated)	3.1	-
Cc1cc(Nc2ncc(Cl)cc2Cl)n[nH]1	2.2	-
CN1C(=O)/C(=C/c2ccc(C(=O)N3CCC(Cc4ccccc4)CC3)cc2)Oc2ccccc21	-	-
SMILES	Sa growth inh	Sa helicase inh
N#Cc1ccc(COC(=O)CN2C(=O)CSc3ccccc32)cc1	-	-
Cc1nc2c(C(=O)NCc3ccccc3)cnn2c(C)c1Cc1ccc(F)cc1	-	.
Cc1ccccc1Nc1cc(C)c(C#N)c2nc3ccccc3n12	1.2	-
CCc1ccc(Nc2c3c(nc4ccccc24)CCC3)cc1	6.7	-
CN1C(=O)CC(C(=O)Nc2ccc(C(=O)O)cc2)SC1=Nc1ccc(Cl)cc1 (configuration not stated)	-	.
Cc1ccccc1OC(=O)c1cc(-c2ccc3c(c2)OCCO3)on1	-	.
Cc1cc2oc(=O)cc(Cn3ccsc3=N)c2cc1C(C)C	50	-
O=C(O)/C=C\C(=O)NCC1(c2ccccc2)CCOCC1	-	-
CCc1c(C)sc2c1CCN(Cc1cccc(OC)c1)C2c1ccccc1 (configuration not stated)	-1.1	.
NC(=O)COc1cccc2cccnc12	-	-
COC(=O)c1sc2ncn(-n3cccc3)c(=O)c2c1C	-	-
O=C(NCc1n[nH]c(=O)c2ccccc12)C1CC1	-	-
CC(=O)Nc1ccc(-c2nnc3c4ccccc4c(C)nn23)cc1	-	-
Cc1nc(-c2ccc3[nH]c(=O)oc3c2)cs1	-1.1	-
COc1ccc(CCNC(=O)c2c[nH]n3c(=O)c(Cc4ccccc4Cl)c(C)nc23)cc1OC	0.7	.
c1ccc(N2CCN(c3ccnc(N4CCN(c5ccccc5)CC4)n3)CC2)cc1	-	-
NS(=O)(=O)c1ccccc1C(=O)N1CCN(C(=O)c2ccccc2S(N)(=O)=O)CC1	-	-
Cc1nn(CO)c(C)c1Sc1ccc(Br)cc1	18	-
CCOC(=O)c1c2nc3ccccc3nc2n2c1[nH]c(=O)c1c3c(sc12)CCCC3	-	-
Oc1c(C(O)(C(F)(F)F)C(F)(F)F)ccc2cccnc12	-0.3	-
COc1ccc(CCNC(=O)c2cc(C)nc3c2c(C)nn3-c2ccccc2)cc1OC	-	.
Cc1nc2c(C(=O)NCCc3ccccc3)c[nH]n2c(=O)c1Cl	-	-
CCn1c(C(=O)OC)cc2occc21	-	-
CC1COC2=C(N3CCN(C)CC3)C(F)=CC3C(=O)C(C(=O)O)=CN1C23 (configuration not stated)	-0.5	-
Cc1cccc(CS(=O)(=O)c2ncc(Cl)c(C(=O)NCc3ccccc3)n2)c1	1.6	.
